High-throughput results: PubChem BioAssay, The Scripps Research Institute Molecular Screening Center
Only some compounds are listed: those with a hit (about 3.5% of all), similar ones and a draw of the others.
GPR151 ag – activators of human GPR151; actives 1% (n = 650,000); Q8TDV0; PathHunter beta-arrestin GPR151 cells, luminescence; activation, % at 11.2 µM; in the data active = activation above about 4.9%;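 also: 0% = median of compound wells and 100% = cells with positive control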
Target sequence (Q8TDV0 whole entry, looked up): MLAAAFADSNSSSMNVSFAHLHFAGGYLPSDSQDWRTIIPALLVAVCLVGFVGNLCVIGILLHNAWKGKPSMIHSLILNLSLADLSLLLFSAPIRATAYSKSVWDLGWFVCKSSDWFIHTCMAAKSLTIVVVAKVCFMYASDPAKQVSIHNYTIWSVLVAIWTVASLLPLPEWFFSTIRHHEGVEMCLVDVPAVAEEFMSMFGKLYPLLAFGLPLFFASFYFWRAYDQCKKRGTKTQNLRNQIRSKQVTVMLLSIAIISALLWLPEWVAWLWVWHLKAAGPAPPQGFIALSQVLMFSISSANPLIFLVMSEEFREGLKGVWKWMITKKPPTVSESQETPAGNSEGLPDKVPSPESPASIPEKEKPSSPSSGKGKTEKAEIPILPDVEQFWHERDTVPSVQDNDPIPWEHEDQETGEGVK
TEAD-YAP inh – TEAD-YAP interaction inhibition. AID 1259422. inhibition, % at 9.12 µM. HEK-TIYL cells, TEAD-Gal4/YAP UAS-luciferase luminescence. actives 1.4% (n = 640,000); in the data active = inhibition above about 32%;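 also: 0% = median of test compound wells and 100% = reference inhibitor wells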
FBW7 act – activators of human E3 ligase FBW7. AlphaScreen FBW7–phospho-cyclin E peptide binding, activator screen. normalized activity (activation), % at 26.1 µM. AID 1259310. actives 0.13% (n = 650,000). Q969H0; in the data active = normalized activity above about 1.9%;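 also: purified mutant Fbw7 with reduced substrate affinity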
MITF primary – human MITF inhibition, primary screen; O75030; AlphaScreen MITF homodimerization, bead proximity signal; inhibition, % at 2.6 µM; actives 0.91% (n = 650,000); in the data active = inhibition above about 50%;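 also: 0% = vehicle wells with protein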
GPR151 confirm – human GPR151 activation, confirmation screen. 6,700 tested, under 10 active. shares compounds with GPR151 ag. GPR151 PathHunter beta-arrestin cells, luminescence, 90 min; % of EA-reagent control over plate median. AID 1508609. activation, % at 11.2 µM;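 active = mean percent activation across replicates above the confirmation screen cutoff of 4.91%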
GPR119 counter – GPR119 activation, counter-screen for GPR151 activators | shares compounds with GPR151 ag | GPR119 PathHunter beta-arrestin cells, luminescence, 90 min; 0 = compound-well median, 100 = enzyme-acceptor control | activation, % at 11.2 µM | actives 0.3% (n = 6,700);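 active = mean percent activation in the counterscreen above 29.09%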;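 also: counterscreen on off-target GPR119 to flag nonselective hits from the GPR151 activator screen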
An asterisk follows results filed as active; · = not tested or not shown.

SMILES | GPR151 ag | TEAD-YAP inh | FBW7 act | MITF primary | GPR151 confirm | GPR119 counter
CCCN(CCC)c1ccc(C(=O)OC)cc1NC(=S)Nc1ccccc1OC | 1 | -4 | 0 | 11 | · | ·
O=C(c1ccc([N+](=O)[O-])cc1)N1CCSC1c1ccc([N+](=O)[O-])cc1 (centres undefined) | 2 | -3 | 0 | 12 | · | ·
Cc1ccc(NC(=O)/C(C#N)=N/Nc2ccc(S(=O)(=O)Nc3ncccn3)cc2)c(C)c1 | 0 | -3 | 0 | 16 | · | ·
O=C(NCCCN1CCOCC1)c1ccc2nc(-c3ccco3)c(-c3ccco3)nc2c1 | 0 | 3 | -1 | 14 | · | ·
CC(C)NCCOc1ccc(Cl)cc1Br | -2 | -7 | 0 | 2 | · | ·
CCOc1cc(/C=N/NC(=O)Cn2cnc3c(=O)n(C)c(=O)n(C)c32)ccc1O | 1 | 14 | 0 | 13 | · | ·
COc1cc(Nc2ncc(C(=O)NCc3ccccc3)s2)cc(OC)c1OC | 6.1* | -21 | 0 | 9 | 0 | 3
CSCCC(NC(=O)c1ccc(Cl)c([N+](=O)[O-])c1)C(=O)O (centres undefined) | 5.3* | 5 | 0 | 0 | 2 | 12
Cc1nnc(SCC(=O)N2CCCC2)n(N)c1=O | 5.5* | 5 | 1 | 13 | 0 | 12
CCOCC(=O)Nc1cc([N+](=O)[O-])ccc1C | 6.2* | 1 | 0 | -8 | 0 | -5
COC(=O)C(NC(=O)c1ccc(F)cc1)C12CC3CC(CC(C3)C1)C2 (centres undefined) | 1 | 6 | 0 | 18 | · | ·
CCCCNC(=O)CSc1nnc(NC(C)=O)s1 | 6.4* | 4 | 0 | -3 | 0 | 1
COc1ccc(NC(=O)/C(=C\c2ccc3c(c2)OCO3)NC(=O)c2ccccc2Cl)cc1Cl | 2 | -4 | 0 | -4 | · | ·
CN(C)CCCOC(=O)c1ccccc1Br | 1 | -4 | 0 | -1 | · | ·
COC(=O)c1ccc2c(c1)C(=O)/C(=C/c1ccccc1OC)O2 | 2 | -3 | 0 | -2 | · | ·
O=C(NCc1ccc(F)cc1)c1nc2c(nnn2Cc2cccs2)c(=O)[nH]1 | 1 | -6 | 0 | -3 | · | ·
CCCCN(CCCNC(=O)c1c(C)cc(=O)oc1C)c1ccccc1 | 2 | -23 | 0 | 15 | · | ·
Cn1cc(CN[C@H]2C[C@H]3C(=O)N[C@@H](Cc4ccccc4)C(=O)N3C2)c(-c2ccccc2)n1 | 9.8* | -16 | 0 | -19 | 0 | 4
COc1ccccc1NC(=O)C1CC(=O)OC12CCOC(C)(C)C2 (centres undefined) | 6.5* | -19 | 0 | -4 | 0 | 7
COCCNS(=O)(=O)c1ccc(Cl)c(C(F)(F)F)c1 | 8.8* | 5 | 0 | 3 | 1 | 7
O=C(c1cn(C2CCC(NS(=O)(=O)c3cccc(F)c3)CC2)nn1)N1CCCC1 (centres undefined) | 0 | 4 | 0 | 5 | · | ·
Cc1ccc2c(c1)CN(CCC(=O)NC(C)c1cccs1)CC(C)O2 (centres undefined) | 0 | 4 | 0 | 12 | · | ·
CCCCCn1c(=O)c2c(nc3n(-c4ccc(OC)cc4OC)c(C)c(C)n23)n(C)c1=O | 1 | 0 | 0 | -2 | · | ·
CCOC(=O)c1c(C)n(C)c2c1cc(O)c1ccccc12 | 6.1* | -14 | 0 | 6 | 1 | 5
COc1ccc2[nH]c(=O)c(CN(Cc3ccco3)C(=O)Nc3ccccc3OC)cc2c1 | -1 | -4 | 0 | 8 | · | ·
SMILES | GPR151 ag | TEAD-YAP inh | FBW7 act | MITF primary | GPR151 confirm | GPR119 counter
O=C(N1CCCCC1)C12CC3CC(C1)CC(c1ccc([N+](=O)[O-])cc1)(C3)C2 | 6.8* | -1 | 0 | 0 | 0 | -9
O=C(Nc1cccnc1)c1cc2n(n1)C(C(F)(F)F)CC(c1ccc(Cl)cc1)N2 (centres undefined) | 5.0* | -23 | 0 | -5 | 1 | 3
O=C(O)c1cccc(-n2nnnc2-c2ccccc2)c1 | 5.8* | -7 | 0 | -5 | -1 | -18
CCOc1ccc(Br)cc1C(=O)N/N=C/c1ccc([N+](=O)[O-])cc1 | 7.3* | 0 | 0 | 2 | 1 | -4
Cc1nc2c(ccc3nc(NC(=O)CN4C(=O)CCC4=O)sc32)s1 | -1 | 6 | 0 | 3 | · | ·
CN(C)c1ccc(/C=N/Nc2ccc3nnnn3n2)cc1 | 1 | -10 | 0 | -7 | · | ·
COc1ccc(-c2cc(NCCc3ccc(O)cc3)nc(N)n2)cc1 | -1 | -44 | 0 | 7 | · | ·
CC(C)CCCN=Cc1c(O)n(-c2ccccc2)c(=O)[nH]c1=O | 1 | 3 | 0 | 9 | · | ·
Cc1cc(N2CCN(c3ncccn3)CC2)nc2ccc(NC(=O)Cc3cccc(C(F)(F)F)c3)cc12 | 0 | -5 | 0 | 26 | · | ·
COC(=O)c1ccccc1NC(=O)Nc1ccc(Br)cc1Cl | 5.9* | 9 | 0 | -8 | 0 | 9
O=C(Cn1c(-c2ccccn2)nc2ccccc21)Nc1nc2ccccc2s1 | 6.0* | 1 | 0 | -5 | 0 | 4
CCOc1ccc(C(C)NC(=O)c2ccc(OC)cc2)cc1 (centres undefined) | 6.2* | 5 | 0 | 14 | 1 | 10
COc1cccc(-c2nc(/C=N/c3nccs3)c(O)o2)c1 | 5 | -6 | 0 | 12 | · | ·
CC1(C)CC(=O)N(CC(=O)N2CCCCC2)c2ccccc2S1 | 5.7* | -5 | 1 | 9 | -1 | -2
COc1ccc(C(=O)N(C)c2ccccc2)cc1S(=O)(=O)N1CCCC1 | 5.2* | -5 | 0 | 4 | 0 | 0
COc1cc(/C=N/N=C2/C(=O)Nc3ccccc32)cc(OC)c1O | 3 | 2 | 0 | -8 | · | ·
Cc1ccc(C(=O)N[C@H]2C[C@H]3C(=O)N[C@H](C)C(=O)N3C2)cc1 | 5.9* | 2 | 0 | 2 | 1 | 16
CCCN1C(=O)c2ccc(C(=O)NC3=NCCS3)cc2C1=O | 9.5* | -11 | 0 | 1 | -1 | -4
CC(=O)Nc1ccc(Nc2cc(C)nc(N3CCN(c4ccccn4)CC3)n2)cc1 | -1 | 9 | 0 | 5 | · | ·
COc1ccc(O)c(/C=N/NC(=O)CCCC(=O)N/N=C/c2cc(OC)ccc2O)c1 | -1 | 0 | -1 | -2 | · | ·
COc1ccc(/C=N/Nc2nc(C)c([N+](=O)[O-])c(N(C)c3ccccc3)n2)cc1OC | 5.5* | 14 | 0 | -1 | 1 | 2
OCc1ccccc1NC(=S)Nc1cccnc1 | 5.8* | 0 | 0 | 12 | -1 | -10
COc1ccc(C(=O)N2c3ccccc3CC2C)cc1OC (centres undefined) | 6.4* | 0 | 0 | -1 | 0 | 0
Cc1ccc(OC(C)C(=O)NNC(=S)NCC2CCCO2)c([N+](=O)[O-])c1 (centres undefined) | 1 | 5 | 0 | 5 | · | ·
COC(=O)c1cccc(NC(=O)c2cccc(Br)c2)c1C | 15* | -51 | 0 | -8 | -1 | -17
